Screening results from PubChem BioAssay.
The list is not random: actives were taken first. Their share in the collection is about 3%.
IP6K1 inh: blocks human inositol hexakisphosphate kinase 1; AID 1645851; activity change, % (series mostly up to about 58 µM); IP6K1 kinase, ADP-Glo luminescence, 2 h; stronger effect = lower value; 140,000 compounds, 0.81% hits; in the data active = activity change below about -25%; note: % is set by controls: 0 for no effect and ±100 for the full control effect
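ADP-Glo luminescence measures ADP made by human IP6K1 during a 2 h RT reaction with ATP/IP6 (mix at 1.3 mM/130 uM); top library doses 57.5 and 19.1 uM final.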
KDM5B inh: inhibitors of human KDM5B histone demethylase; KDM5B demethylase, FDH-coupled NADH fluorescence (FDH is formaldehyde dehydrogenase); Potency, µM (series often up to 57.7 µM), most hits filed as inhibitors; 220,000 compounds, 2.6% hits; note: potency is the fitted concentration of half-maximal effect; 0% is about no effect; nearly all actives have a fitted effect of over 70% in size
Target sequence (Q9UGL1 whole entry, looked up): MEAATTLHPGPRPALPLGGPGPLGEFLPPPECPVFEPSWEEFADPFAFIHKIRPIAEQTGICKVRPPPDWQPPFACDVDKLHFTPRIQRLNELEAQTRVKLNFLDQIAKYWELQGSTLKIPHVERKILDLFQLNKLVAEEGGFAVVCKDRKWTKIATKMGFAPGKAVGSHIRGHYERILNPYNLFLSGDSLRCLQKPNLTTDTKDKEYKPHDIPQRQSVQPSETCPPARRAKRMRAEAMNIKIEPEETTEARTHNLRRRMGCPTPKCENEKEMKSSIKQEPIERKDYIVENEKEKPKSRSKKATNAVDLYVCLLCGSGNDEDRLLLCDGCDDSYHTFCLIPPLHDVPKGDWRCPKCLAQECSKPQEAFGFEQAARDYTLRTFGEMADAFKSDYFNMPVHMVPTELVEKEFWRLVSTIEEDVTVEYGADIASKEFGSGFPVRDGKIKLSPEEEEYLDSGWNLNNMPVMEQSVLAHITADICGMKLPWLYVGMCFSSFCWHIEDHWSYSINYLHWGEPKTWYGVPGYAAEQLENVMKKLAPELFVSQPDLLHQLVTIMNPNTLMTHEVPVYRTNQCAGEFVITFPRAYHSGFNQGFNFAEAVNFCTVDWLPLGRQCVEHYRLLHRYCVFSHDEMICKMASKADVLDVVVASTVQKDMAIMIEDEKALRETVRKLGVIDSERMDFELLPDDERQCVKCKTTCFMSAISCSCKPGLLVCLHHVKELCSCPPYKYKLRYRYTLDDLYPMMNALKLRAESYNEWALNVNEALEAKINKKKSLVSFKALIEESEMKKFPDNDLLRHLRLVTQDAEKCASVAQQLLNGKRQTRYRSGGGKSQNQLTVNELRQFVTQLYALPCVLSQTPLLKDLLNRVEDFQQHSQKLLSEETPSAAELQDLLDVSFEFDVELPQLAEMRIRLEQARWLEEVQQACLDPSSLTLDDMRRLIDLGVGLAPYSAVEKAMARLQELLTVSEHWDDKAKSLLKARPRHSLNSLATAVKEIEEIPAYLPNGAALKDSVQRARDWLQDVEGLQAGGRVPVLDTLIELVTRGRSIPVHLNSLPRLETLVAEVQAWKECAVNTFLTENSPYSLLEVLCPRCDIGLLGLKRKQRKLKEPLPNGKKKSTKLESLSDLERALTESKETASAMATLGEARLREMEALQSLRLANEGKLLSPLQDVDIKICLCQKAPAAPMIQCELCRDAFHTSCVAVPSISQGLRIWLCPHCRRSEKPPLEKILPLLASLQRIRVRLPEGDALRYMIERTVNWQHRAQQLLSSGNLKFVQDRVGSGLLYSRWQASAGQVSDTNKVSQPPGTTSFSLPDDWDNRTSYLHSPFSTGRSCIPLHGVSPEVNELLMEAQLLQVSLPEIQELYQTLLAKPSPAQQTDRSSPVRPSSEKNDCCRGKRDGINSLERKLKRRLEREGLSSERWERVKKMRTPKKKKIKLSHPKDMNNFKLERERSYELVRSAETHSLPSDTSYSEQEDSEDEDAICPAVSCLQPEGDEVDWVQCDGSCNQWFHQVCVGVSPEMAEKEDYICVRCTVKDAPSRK
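Coupled FDH/NAD⁺ fluorescence readout. KDM5BΔAP 200 nM final; compound titration, 10 min RT preincubation; substrate mix 12.5 µM H3K4me3, 25 µM 2-OG, 50 µM Fe(II), 100 µM ascorbate, 0.25 mM NAD⁺, 0.25 U/mL FDH; ΔRFU over 30 min.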
SNCA expr inhib: SNCA gene expression inhibition. 140,000 compounds, 0.17% hits. HEK-293 SNCA-luciferase knock-in, luminescence, 24 h. Potency, µM (doses to about 57.2 µM), inactives show at the highest dose activity change, negative = inhibition, most hits filed as inhibitors. AID 1671194;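 note: potency is the fitted concentration of half-maximal effect; plate controls were DMSO cells for no effect and cell-free wells for full effect; nearly all actives have a fitted effect of over 45% in size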
HEK293 viab: reduces viability of HEK-293 SNCA reporter cells; HEK-293-SNCA-luc viability, GF-AFC fluorescence, 24 h; Potency, µM (titrated, usually from 57.1 µM), inactives show top-dose activity change, negative = cytotoxicity, usual class: cytotoxic; 150,000 compounds, 0.12% hits;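 note: potency is the fitted concentration of half-maximal effect; 0% = DMSO-treated cells and -100% = medium-only wells without cells; nearly all actives have a fitted effect of over 30% in size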
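HEK-293-SNCA-luc cells (1500/well) plated 24 h, then exposed 24 h to a dilution series; GF-AFC added 30 min at 37C, fluorescence 405/540 nm; normalised to medium-only and DMSO wells, Hill fit.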
Starred values were filed as active, the others as inactive; i = inactive; ? = inconclusive; / = not tested or not shown; ! = not confirmed by another sample; [ ] = another dose, or the depositor's remark. Unless noted, calls come from the whole dose curve; as a rule, active = well fitted curve in the direction sought with a large enough effect; inconclusive = small, poorly fitted or top-dose-only effect, or another doubt; inactive = no such curve, though single readings can be large; an effect the other way counts as inactive or inconclusive.

SMILES	IP6K1 inh	KDM5B inh	SNCA expr inhib	HEK293 viab
O=C(NCc1nnc2c(-c3nc(C4CC4)no3)cccn12)C1CCC1	2	28µM*	3%	0%
CN(Cc1ccsc1)C(=O)CCc1ccccc1	/	i	/	/
COc1ccc(C(=O)NC2CCCN(Cc3cccc(-c4ccc(C)c(Cl)c4)c3)C2)cc1 (stereo not drawn)	9	/	/	/
COc1ccc(CNC(=O)c2cc3n(n2)CC(c2ccc4c(c2)OCO4)OC3)cc1OC (stereo not drawn)	-7	25µM*	-16%	-8%
O=C(c1ccncc1)N1CCCN(c2ccnc3ccnn23)CC1	-24	/	13%[87.6 µM]	0%[87.6 µM]
NC(=O)Cc1c[nH]c2ncc(-c3ccccc3Oc3ccccc3)cc12	-10	?	?	13%[87.6 µM]
Cc1ccc(CN2CCNC(=O)C2CC(=O)N(CC(C)C)CC(C)C)cc1 (stereo not drawn)	-7	?	?	-3%
CCOc1ccc(CCNC(=O)c2cn(C)c3ccc(S(=O)(=O)N4CCCCC4)cc3c2=O)cc1OCC	-27*	?	23%	-2%
CNC(=O)Nc1cccn2nc(-c3ccccc3)nc12	19	25µM*	176%	2%
N#Cc1cc2c(=O)n(CCCCN3CCCC3)ccc2[nH]c1=O	24	28µM*	5%	2%
c1coc(-c2nc3ncccc3[nH]2)c1	5	32µM*!	3%[87.6 µM]	13%[87.6 µM]
CCCN1CCN(C(=O)c2ccc3c(c2)n(Cc2ccc(F)cc2)c(=O)c2ccnn23)CC1	7	22µM*	22%	-30%
O=C(NCc1ccc(F)cc1)c1nc(-c2ccc(Cl)cc2Cl)c2cnccn12	12	56µM*	?	-9%
COc1ccc(OC)c(CN2CCCn3nc(C)c(-c4ccccc4C(C)C)c32)c1	19	?	?	-29%[87.6 µM]
COc1ccc(-c2cnc3[nH]cc(CC(=O)Nc4ccc(OC)nc4)c3c2)cc1	3	?	1%[87.6 µM]	-18%[87.6 µM]
CCc1cccc2c(C3=NNC(=NC4CC4)SC3)c[nH]c12	/	i	/	/
O=C(NCc1ccccn1)C1c2ccccc2C(=O)N(C2CCCCC2)C12CCCCC2 (stereo not drawn)	7	i	-21%	-14%
O=[N+]([O-])c1cccc(/C=N/NC(=S)Nc2ccccc2)c1	/	i	/	/
CCCOc1nccnc1NC1CCN(C(=O)c2ccccn2)CC1	4	28µM*	6%	1%
O=C(NC1CC(c2nnc(CO)n2C2CC2)C1)c1nc2ccccc2[nH]1 (stereo not drawn)	24	32µM*	-21%	11%
CC(C)CCNC(=O)c1ccc(-c2nnc3ccc(NC(=O)C4CCC4)cn23)cc1	-7	?	6%	-14%
Cc1ccc(CC(=O)N2CCc3cn(C)c4cccc(c34)C2)cc1	2	28µM*	-11%	3%
O=C1CCN(C(=O)C2CCCC2)CCCC(C(=O)N2CCN(c3ccccn3)CC2)CCN1 (stereo not drawn)	-1	?	18%	9%
O=C(CCCc1ccccc1)N1CCC(Cc2noc(-c3ccccc3)n2)C1 (stereo not drawn)	15	/	4%	-4%
COc1ccccc1-n1nc(-c2c(C)nc3scc(CC(=O)NCc4ccco4)n3c2=O)cc1C	19	28µM*	0%	-1%
SMILES	IP6K1 inh	KDM5B inh	SNCA expr inhib	HEK293 viab
Cn1ncc2c(C(=O)NCCc3ccc(Cl)cc3)cc(-c3ccc(Cl)cc3)nc21	2	?	?	-9%
O=C1CC(c2ccccc2)N(C(=O)C2CC2)CCCN(C(=O)c2cc3ccccc3[nH]2)CCN1 (stereo not drawn)	22	?	39%	-2%
COc1cc(F)ccc1-c1nccc2c(=O)cc(N3CCN(C)CC3)oc12	-8	?	14%[87.6 µM]	-3%[87.6 µM]
O=C(CSc1nnc(-c2ccc(F)cc2)n1CC1CCCO1)Nc1ccc(CN2CCCC2)cc1 (stereo not drawn)	/	i	/	/
COc1ccc(-c2ccnc3nc(C4CC4)nn23)cc1	-4	16µM*	20%	4%
COc1ccc(-c2ccc3nnc(CNC(=O)c4ccc(OC)nc4OC)n3n2)cc1	19	32µM*	15%	-13%
O=C(O)CSCC(=O)N[C@H]1CO[C@H]2[C@@H]1OC[C@@H]2Nc1nccc(-c2cccc(F)c2)n1	3	25µM*	-21%	-1%
Cc1ccc2c(c1)N(C(=O)N1CCC(C(=O)NCCc3ccccc3)CC1)CC(C)O2 (stereo not drawn)	7	i	-3%	-11%
O=C(CC1C(=O)NCCN1Cc1ccc(-c2ccccc2)cc1)NC(CO)CO (stereo not drawn)	21	20µM*	-7%	1%
CCc1noc(-c2cccn3c(CNC(=O)c4cccc(N(C)C)c4)nnc23)n1	9	i	21%	-16%
CCOCCCNc1nc(-c2ccc3[nH]c(=O)oc3c2)cs1	/	i	/	/
Cc1nn(-c2ccc(C(C)(C)C)cc2)c(C)c1[C@@H]1C=C[C@@H](NC(=O)NCc2ccccc2)C1	13	32µM*	36%[87.6 µM]	?
CC1(C)[C@H]2CC[C@@H](CNC(=O)c3cccc4[nH]ccc34)[C@@H]1C2	9	32µM*	-27%[87.6 µM]	0%[87.6 µM]
O=C(Nc1ccccc1)C1CCN(C(=O)c2ccc3ccccc3n2)CC1	/	i	/	/
